Data taken from PubChem BioAssay (NCI).
The panel holds about 83,000 compounds, 20% with a hit somewhere; the sample as a whole holds those more often.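 Note: values are percent growth. 100 is the growth of untreated cells, values between 100 and 0 indicate rising inhibition; between -100 and 0 indicates cell death.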 Values without a mark were called inactive. Activity calls are given as the source filed them. Rule for the calls: active = growth percent below 10; inactive = the rest.

Legend:
Assay in all cases: NCI-60 one-dose screen, 48 h (100 = growth as untreated, 0 = no growth, -100 = all killed)
Details in all cases: 10 µM
HCT-15 colon = tested on: HCT-15 colon
HT29 colon = tested on: HT29 colon
SNB-75 CNS = tested on: SNB-75 CNS
SNB-19 CNS = tested on: SNB-19 CNS
PC-3 prostate = tested on: PC-3 prostate
SK-MEL-5 melanoma = tested on: SK-MEL-5 melanoma
UACC-62 melanoma = tested on: UACC-62 melanoma
LOX IMVI melanoma = tested on: LOX IMVI melanoma
SK-MEL-28 melanoma = tested on: SK-MEL-28 melanoma
SK-MEL-2 melanoma = tested on: SK-MEL-2 melanoma
EKVX NSCLC = tested on: EKVX NSCLC
SN12C renal = tested on: SN12C renal
UO-31 renal = tested on: UO-31 renal
TK-10 renal = tested on: TK-10 renal
ACHN renal = tested on: ACHN renal
A498 renal = tested on: A498 renal
CCRF-CEM leukemia = tested on: CCRF-CEM leukemia
MOLT-4 leukemia = tested on: MOLT-4 leukemia
CAKI-1 renal = tested on: CAKI-1 renal

SMILES | growth (HCT-15 colon) | growth (HT29 colon) | growth (SNB-75 CNS) | growth (SNB-19 CNS) | growth (PC-3 prostate) | growth (SK-MEL-5 melanoma) | growth (UACC-62 melanoma) | growth (LOX IMVI melanoma) | growth (SK-MEL-28 melanoma) | growth (SK-MEL-2 melanoma) | growth (EKVX NSCLC) | growth (SN12C renal) | growth (UO-31 renal) | growth (TK-10 renal) | growth (ACHN renal) | growth (A498 renal) | growth (CCRF-CEM leukemia) | growth (MOLT-4 leukemia) | growth (CAKI-1 renal)
CC(CN(C)C)Oc1ccc(OC(C)CN(C)C)c2c1C(=O)c1ccccc1C2=O (stereo not drawn) | 88.2% | 20.8% | 54.9% | 37.2% | 38.3% | 69.1% | 68% | 27.4% | 96% | 41% | 70.7% | 33.5% | 63.5% | 42.7% | 28% | 59.6% | 28.9% | 9.9% (active) | 
CS(=O)(=O)c1nccc(-c2c(-c3cccc(OCCN4CCOCC4)c3)nc3sccn23)n1 | 81.8% | 66.9% | 75.9% | 82.5% | 77.9% | 84.5% | 89.1% | 91.3% | 99.3% | 102% | 101% | 96.8% | 68.5% |  | 90.9% | 59.2% |  | 93.9% | 85.3%
Clc1ccc2c(c1)C(N1CCNCC1)=Nc1ccccc1O2 | 47.5% | 11.6% | 16.4% | 67.6% | 40% | 10.4% | 30.4% | 39% | -10.9% (active) |  | 64.6% | 57.8% | 28.3% | 64.9% | 46% | 25.2% | 58.5% | 20% | 36.5%
COc1cc2c(cc1NC(=O)C(Cl)Cl)-c1ccc(NC(=O)C(Cl)Cl)cc1C2 | -7.21% (active) | -35.3% (active) | -29.6% (active) | 3.35% (active) | 18.8% | 22.5% | -22.2% (active) | 67% | -54.7% (active) |  | -9.2% (active) | 58.6% | -9.34% (active) | -12.3% (active) | -43.4% (active) | 10.1% | 81.9% |  | -35.4% (active)
CC1=CC2C(C(O)CC3(C)C2CC(C)C32OCOC23COCO3)C2(C)C/C(=C/O)C(=O)C=C12 (stereo not drawn) | -24.2% (active) | 3.89% (active) | 100% | 56% | 31.7% | 44.2% | 30.4% | -60.9% (active) | 66.3% | 76.1% | 48.8% | 26.2% |  | 42.7% | 8.9% (active) |  | -3.03% (active) | -32.8% (active) | 67.6%
CC(C)(C)c1ccc(S(=O)(=O)N[C@H]2CC[C@H]3[C@@H]4CCc5cc(O)ccc5[C@H]4CC[C@]23C)cc1 | 34.7% | 10.2% | 55.4% | 80.6% | 30.6% | 40.4% | 61.2% |  | 79.1% |  |  | 28.4% | 25.1% | 67.5% | 35.2% | 33.6% |  | 16.8% | 38.9%
C=CCNCCN1C(=O)c2ccc3c4c(ccc(c24)C1=O)C(=O)N(CCNCC=C)C3=O | -67.4% (active) | -44.9% (active) | -37.9% (active) | -88.1% (active) | -7.8% (active) | -95.4% (active) |  | -78.8% (active) | -57% (active) | -45.9% (active) | -82% (active) | -78% (active) | -58.4% (active) | -6.43% (active) | -56.3% (active) | -73.7% (active) | 4.83% (active) | -18.3% (active) | -64.2% (active)
Cn1cnc([N+](=O)[O-])c1/C=C1\Oc2ccc(Br)cc2C1=O | 70.4% | 83.8% | 88.1% | 90.1% | 81.5% | 91.2% | 96.6% | 72.8% | 97.4% | 83.1% |  | 98.6% | 67.6% | 99.7% | 68.8% | 100% | 2.63% (active) | 60.2% | 87.3%
O=C1/C=C/[C@@H](O)[C@@H]2C[C@@H](O)C[C@H]2/C=C/CCC[C@@H](C(F)(F)F)O1 | 100% | 39.9% | 60.7% | 97.1% | 92.9% | 60.5% |  | 71.3% | 61.8% | 86.3% | 90.4% | 90.3% | 47.6% | 73.7% | 98.3% | 84.8% | 92.2% | 84.7% | 98.4%
C[C@]12CC[C@@H]3c4ccc(OS(=O)(=O)O)cc4CC[C@H]3[C@@H]1CC[C@@H]2NS(=O)(=O)c1ccc(-c2ccccc2)cc1 | 52.6% | 50% | 75.6% | 89.6% | 41% | 67.4% | 79.1% |  | 95.8% |  |  | 68.7% | 40.8% | 93.3% | 47.7% | 85.1% |  | 31.4% | 66.2%
O=C1/C(=C/c2cccc(F)c2)Cc2ccccc21 | 93.7% | 94.6% | 89.4% | 98.7% | 90% | 99.4% | 99.2% | 96.7% | 105% |  |  | 98.6% | 92.8% | 94.2% | 102% |  |  |  | 82.9%
CC(C)N(CCOc1cccc(-c2nc3sccn3c2-c2ccnc(S(C)(=O)=O)n2)c1)C(C)C | 81.8% | 54.5% | 78% | 101% | 72.7% | 3.97% (active) | 84.1% | 84.3% | 99.3% | 109% | 101% | 83.9% | 89.8% |  | 93.7% | 53.2% | 81% | 84.3% | 93.3%
NC(CSC(c1ccccc1)(c1ccccc1)c1cccc2ccccc12)C(=O)O (stereo not drawn) | 102% | 113% | 87.6% | 84.9% | 84.3% | 82.6% | 90.4% | 96.9% | 93.7% |  | 88% | 82.7% | 84.3% | 115% | 97.4% | 100% | 86.2% | 88.1% | 89.9%
CC(=O)Oc1cc(OC(C)=O)c2ccccc2c1OC(C)=O | 81.3% | 92.9% | 85.7% | 93.8% | 62.6% | 60.9% | 89.9% | 48.3% | 99.5% |  | 97.5% | 87.4% | 62.6% | 150% | 84.9% | 95.2% | 76.7% | 69.5% | 
CCN(CC)CCOc1cccc2c1C(=O)c1cccc(OCCN(CC)CC)c1C2=O | 57% | 13.8% | 53.3% | 31.8% | 32.2% | 72% | 56.9% | 18.2% | 82.5% | 32.1% | 53.6% | 27.5% | 41% | 47.4% | 17.7% | 63% | 22.3% | 8.32% (active) | 
COc1ccc(-c2nn(-c3cccc(Cl)c3)cc2-c2c(C#N)c(=O)n3[nH]c(-c4ccccc4)nc3c2C#N)cc1 | 93.4% | 96.9% | 80.3% | 90.9% | 101% | 96.4% | 99.3% | 87.6% | 115% |  | 35.9% | 104% | 82.5% | 123% | 101% |  | 74.4% | 61.6% | 62.9%
